This experiment in a line: NCI Yeast Anticancer Drug Screen. Data for the mgt1 strain (AID 153). Particulars: S. cerevisiae mgt1 mutant growth inhibition, stronger effect = higher value. The method, then:
Growth inhibition of yeast strains with defined genetic alterations is measured as a screen for potential anti-cancer activity. Selected strains with alterations in DNA damage repair or cell cycle control were exposed to compounds and growth inhibition was measured relative to vehicle treated controls. The strain used in this assay is mgt1

The panel holds about 79,000 compounds, 15% with a hit somewhere; the sample as a whole holds those more often. A number with no mark means an inactive call. Active and inactive are the calls of the source. No stated cut-off is given here; in the data, active means growth inhibition above about 70%; inactive means the rest.

Consider `O=[N+]([O-])c1cccc([N+](=O)[O-])c1S(=O)(=O)c1ccccc1`, for which the growth inhibition reads like this: (at 1.2 µM) 19%; (at 3.7 µM) 1%; (at 11.0 µM) 68%; (at 33.0 µM) 93% (active); (at 100.0 µM) 94% (active).

With `Cc1cc(N=Nc2ccc(S(=O)(=O)[O-])cc2)cc(C(=O)[O-])c1[O-].NC1CCCCC1N.[Na+].[Pt+4]`, the growth inhibition (at 1.2 µM) was 34%; the growth inhibition (at 3.7 µM) is 66%; the growth inhibition (at 11.0 µM) is 99% (active); the growth inhibition (at 33.0 µM) is 99% (active); the growth inhibition (at 100.0 µM) was 98% (active).

In the case of `O=C1c2ccccc2C(=O)c2c(NC3CCCCC3)ccc(Nc3ccc(S(=O)(=O)O)cc3)c21`, the growth inhibition is, setting by setting: (at 1.2 µM) -2%; (at 3.7 µM) -1%; (at 11.0 µM) -2%; (at 33.0 µM) 81% (active); (at 100.0 µM) 68%.

Consider `CC(=O)OC1CCC2(C)C(=CCC3C4CCC5(OC6CC(C)CN(C(C)=O)C6C5C)C(C)=C4C(=O)C32)C1` (stereo not given), for which the growth inhibition by setting is: (at 1.2 µM) -26%; (at 3.7 µM) -30%; (at 11.0 µM) 61%; (at 33.0 µM) 97% (active); (at 100.0 µM) 96% (active).

As for `CN=C(N)N/N=C/c1ccc2c(c1)Cc1ccccc1-2`, the growth inhibition (at 1.2 µM) was -11%; the growth inhibition (at 3.7 µM) was -2%; the growth inhibition (at 11.0 µM) was 1%; the growth inhibition (at 33.0 µM) was 14%; the growth inhibition (at 100.0 µM) was 92% (active).

For the compound `Cc1cc(CO)c(O)c(CNCc2cc(C)cc(CO)c2O)c1`, the growth inhibition is, setting by setting: (at 1.2 µM) -13%; (at 3.7 µM) -17%; (at 11.0 µM) -18%; (at 33.0 µM) -9%; (at 100.0 µM) 98% (active).

Take `O=C(O)C1OC1(c1cccc(Cl)c1)c1ccccc1Cl` (stereo not given): the growth inhibition (at 1.2 µM) is 17%; the growth inhibition (at 3.7 µM) is 16%; the growth inhibition (at 11.0 µM) was 28%; the growth inhibition (at 33.0 µM) is 67%; the growth inhibition (at 100.0 µM) was 95% (active).

In the case of `CC(C)/C(Cl)=N\OC(=O)Nc1ccc(F)cc1`, the growth inhibition (at 1.2 µM) was 3%; the growth inhibition (at 3.7 µM) is 0%; the growth inhibition (at 11.0 µM) was 6%; the growth inhibition (at 33.0 µM) is 78% (active); the growth inhibition (at 100.0 µM) was 99% (active).

The values are drawn from PubChem BioAssay (NCI).
